Only some compounds are listed: those with a hit (about 15% of all), similar ones and a draw of the others.
TDP1 cell noCPT: qHTS for Inhibitors of human tyrosyl-DNA phosphodiesterase 1 (TDP1): qHTS in cells in absence of CPT | DT40 Tdp1-/- hTDP1 cells, no CPT, ATP luminescence, 48 h | 15% of 420,000 active | Potency, µM (titrated, usually from 46.2 µM), inactives show top-dose activity change, negative = growth inhibition, hits mostly inhibitors; further: nearly all actives have a fitted effect of over 55% in size
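Cells were dispensed at 400 per well, compounds added by pin tool, plates incubated ≥48 hr at 37 °C, then CellTiter-Glo added for 30 min at room temperature before luminescence reading. Line: DT40 Tdp1-/- complemented with hTDP1; camptothecin omitted.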
12-LOX inh: ALOX12 (human) lipoxygenase inhibition; P18054; purified 12hLO, xylenol orange hydroperoxide absorbance; Potency, µM (top dose mostly 108 µM), for the others: at the top dose activity change, negative = inhibition, hits mostly inhibitors; 1.1% of 580,000 active; AID 1671190
Target sequence (P18054 whole entry, looked up): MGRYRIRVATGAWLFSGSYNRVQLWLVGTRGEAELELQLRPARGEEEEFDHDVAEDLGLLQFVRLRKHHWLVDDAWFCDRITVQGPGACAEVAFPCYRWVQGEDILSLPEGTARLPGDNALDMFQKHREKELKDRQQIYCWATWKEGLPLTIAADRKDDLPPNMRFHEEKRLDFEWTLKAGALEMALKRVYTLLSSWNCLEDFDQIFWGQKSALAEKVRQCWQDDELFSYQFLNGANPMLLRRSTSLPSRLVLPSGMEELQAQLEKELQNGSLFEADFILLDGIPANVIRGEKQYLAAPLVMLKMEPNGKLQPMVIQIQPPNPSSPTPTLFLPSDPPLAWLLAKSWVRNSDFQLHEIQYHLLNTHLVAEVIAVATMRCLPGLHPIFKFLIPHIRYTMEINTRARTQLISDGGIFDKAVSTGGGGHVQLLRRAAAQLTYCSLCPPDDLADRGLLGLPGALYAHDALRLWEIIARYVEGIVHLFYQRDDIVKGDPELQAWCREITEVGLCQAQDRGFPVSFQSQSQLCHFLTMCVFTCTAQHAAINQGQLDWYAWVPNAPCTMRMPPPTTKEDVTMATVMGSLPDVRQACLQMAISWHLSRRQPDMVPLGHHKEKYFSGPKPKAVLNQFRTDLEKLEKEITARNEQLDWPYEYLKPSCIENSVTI
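Hydroperoxide product was detected by ferrous iron/xylenol orange as the 573 to 405 nm absorbance ratio. Arachidonic acid at 40 uM (final) was turned over for 30 min at room temperature by 150 nM human 12hLO, pH 7.0 Hepes buffer, after 15 min compound preincubation.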
DT40 TDP1 CPT: growth inhibition of DT40 Tdp1-/-;hTDP1 cells with camptothecin (screen for TDP1 inhibitors); chicken DT40 Tdp1-/-;hTDP1 cells + 20 nM CPT, ATP luminescence, 48 h; Potency, µM (highest dose often 46.2 µM), for the others: at the highest dose activity change, negative = growth inhibition, usual class: inhibitors; 12% of 420,000 active; AID 686979; further: nearly all actives have a fitted effect of over 55% in size
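Chicken DT40 Tdp1-/- cells stably complemented with human TDP1 were seeded at 400 cells/well in medium containing 20 nM camptothecin, exposed to pin-transferred compounds, and grown at 37 °C for at least 48 hr. Viability was read as ATP luminescence.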
VP16 counter: inhibits Gal4-VP16 luciferase reporter, ROR gamma counter-screen. Drosophila S2 Gal4-VP16 UAS-luciferase, luminescence, 20 h. Potency, µM (highest dose often 53.6 µM), for inactives: top-dose activity, negative = inhibition, most hits filed as inhibitors. 3.5% of 310,000 active;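 further: Gal4-VP16 expression switched on by copper sulfate through the metallothionein promoter; nearly all actives have a fitted effect of over 50% in size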
RORgamma inh: ROR gamma (mouse) transcription inhibition; P51450; Drosophila S2 Gal4-RORgamma UAS-luciferase reporter, 20 h; Potency, µM (top dose mostly 53.6 µM), for the others: at the top dose activity change, negative = inhibition, most hits filed as inhibitors; 5.4% of 310,000 active; further: nearly all actives have a fitted effect of over 60% in size
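Drosophila Schneider cells stably carrying a metallothionein-driven Gal4 DBD–ROR gamma fusion and a UAS-Photinus luciferase reporter were exposed to compound for 1 hr, then induced with copper sulfate (700 uM final) for 20 hr at ambient temperature before luminescence reading.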
ELG1 repair inh: ELG1-dependent DNA repair inhibition | HEK293T ELG1-luciferase reporter, luminescence, 16 h; DNA damage induced by 5-fluorouridine | Potency, µM (titrated, usually from 46.1 µM), for inactives: top-dose activity change, negative = inhibition, most hits filed as inhibitors | 2.3% of 330,000 active | AID 504467; further: nearly all actives have a fitted effect of over 55% in size
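HEK293T cells expressing luciferase-tagged ELG1 (2,000/well) received 5-Fluorouridine plus compound or DMSO for 16 hr at 37 °C. Luciferase was read by ONE-Glo luminescence after 30 min at room temperature.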
Starred values were filed as active, the others as inactive; ? = inconclusive; . = not tested or not shown; [ ] = dose if it differs, or a comment. The call rests on the fitted dose curve; in most records, active means well fitted curve in the direction sought with a large enough effect; inconclusive means small, poorly fitted or top-dose-only effect, or another doubt; inactive means no such curve, though single readings can be large; an effect the other way counts as inactive or inconclusive. On the % scale 0 is the no-effect control and ±100 the full control effect; potency means the concentration at half of the fitted maximal effect.

SMILES	TDP1 cell noCPT	12-LOX inh	DT40 TDP1 CPT	VP16 counter	RORgamma inh	ELG1 repair inh
CCOC(=O)c1c(NC(=O)c2cc3n(n2)C(C(F)(F)F)CC(c2ccccc2)N3)sc(C)c1C (centres undefined)	14.6µM*	-16.4%	?	-3.6%	1.3%	?
COc1ccc(NC(=O)c2[nH]c(C)c(C(C)=O)c2C)cc1Cl	?	-4.3%	2.06µM*	4.4%	?	?
COc1ccc2nc(-c3ccc(N(C)C)cc3)sc2c1	.	.	.	5.01µM*	0.631µM*	.
Cc1c(Cl)cccc1NC(=S)NCCc1ccc(F)cc1	-19.5%	?	-26.6%	3.55µM*	4.47µM*	1.8%
Oc1ccccc1/C=N/n1c(-c2ccccc2)n[nH]c1=S	-2.5%	?	0.5%	-20.5%	11.2µM*	-1.8%
Cc1ccccc1C(=O)N1CCC(N2CCCCCC2=O)CC1	.	89.1µM*	.	.	.	.
Cc1noc(C)c1[S+](=O)([O-])N1CCC(N2Cc3ccccc3C2=O)CC1	.	7.6%[6.33 µM]	.	.	.	.
Cc1c(C(=O)OCC(C)C)[nH]c2c1C(=O)CC(c1cccs1)C2 (centres undefined)	3.66µM*	15.6%	2.91µM*	?	?	-1.9%
COc1ccc(CNc2nccs2)cc1OC	-4.6%	8.1%	6.3%	-9.7%	-12.9%	0.9%
Cn1c(-c2cccc(F)c2)nc2c1c(=O)[nH]c(=O)n2Cc1ccccc1	-25.5%	-2.8%	-5.0%	-7.7%	0.0%	?
CC(=O)N1CCC2(CC1)CN(C(=O)CN(C)C)Cc1ccccc1O2	.	13.9%[6.33 µM]	.	.	.	.
COc1cc(-c2nnc(SCCOc3ccccc3)o2)cc(OC)c1OC	16.4µM*	-15.2%	?	.	.	.
COc1ccc(Cc2nc3c4c(C)c(C)n(CC(C)C)c4ncn3n2)cc1OC	.	-15.8%	.	.	.	.
CN(NS(C)(=O)=O)c1ncc(C(F)(F)F)cc1Cl	-21.9%	1.9%	-11.9%	?	11.2µM*	15.3%
COC(=O)c1cc(S(=O)(=O)N2CCN(c3ccc([N+](=O)[O-])cc3)CC2)c[nH]1	?	2.4%	-42.4%	-7.7%	?	16.4µM*
CC1=C(C(=O)OCc2ccccc2)C(c2cccc([N+](=O)[O-])c2)NC(=O)N1 (centres undefined)	18.4µM*	?	?	-7.8%	26.7%	-23.0%
COC(=O)c1cc2c(c3c4cc(OC)ccc4n(S(=O)(=O)c4ccc(C)cc4)c13)C(=O)N(Cc1ccccc1)C2	.	-9.6%	.	.	.	.
OCCN1CCN(CCOc2ccccc2-c2ccccc2)CC1	?	?	?	?	42.0%	-2.3%
NC(=O)c1ccc(NC(=O)Cn2ccc3c(Cl)cccc32)cc1	.	-46.2%	.	.	.	.
Cc1ccc(C(=O)NCC(=O)NCC(=O)OCC(=O)c2ccc([N+](=O)[O-])cc2)cc1	23.1µM*	-18.1%	23.1µM*	4.8%	-5.8%	0.4%
C[C@H](NCc1ccc(OCc2cccc(F)c2)cc1)C(N)=O	.	-25.1%[57.4 µM]	.	.	.	.
CC(C)COc1ccc(C(=O)NCC2OCCc3ccccc32)cc1 (centres undefined)	14.6µM*	-18.8%	?	.	.	.
Cc1csc(-c2nc3ccccc3n2C(C(=O)NC(C)(C)C)c2ccccc2)c1 (centres undefined)	29.1µM*	11.4%	?	.	.	.
Nc1ccc(-c2nc3c(ccc4ccccc43)[nH]2)cc1	?	0.0%	?	?	0.891µM*	?
CS(=O)(=O)Nc1cccc(NC(=O)C2Cc3c(-c4cccc(F)c4)ccnc3O2)c1 (centres undefined)	3.26µM*	-12.9%	5.17µM*	.	.	.
SMILES	TDP1 cell noCPT	12-LOX inh	DT40 TDP1 CPT	VP16 counter	RORgamma inh	ELG1 repair inh
CC1=C(C(=O)Nc2ccc(C)cn2)C(c2cccc(Oc3ccccc3)c2)C2=C(CCCC2=O)N1 (centres undefined)	.	-12.3%	.	.	.	.
CC1Oc2ccc(NC(=O)C3CCCC3)cc2CN(Cc2ccc(F)cc2)C1=O (centres undefined)	.	7.2%	.	.	.	.
Cc1cc(C(=O)NC2CC(C)(C)Cc3nc(C(C)(C)C)ncc32)n[nH]1 (centres undefined)	.	20.2%	.	.	.	.
Cc1ccc(NC(=O)C(=O)c2c[nH]c3ccccc23)cc1F	.	7.4%	.	.	.	.
COc1ccc(C2CC(=O)Nc3c2c(C)nn3-c2ncnc3nc[nH]c23)cc1OC(C)C (centres undefined)	.	9.7%	.	.	.	.
C=CCOc1c(Cl)cc(CNc2nccs2)cc1OC	3.0%	0.0%	8.8%	?	5.62µM*	8.0%
Cc1cc(C(=O)COc2ccccc2C#N)c(C)n1C1CC1	?	-19.0%	?	.	.	?
CCc1cc2c(NCc3ccccc3)nc(C)nc2s1	8.2µM*	?	16.4µM*	?	?	-9.8%
CCOC(=O)N1CCN(S(=O)(=O)c2ccc(C(=O)Nc3nnc(C4CC4)o3)cc2)CC1	?	18.0%	-16.7%	3.16µM*	1.78µM*	-2.6%
Cn1cnnc1Sc1ccc(C(=O)OCC(=O)NCC(F)(F)F)cc1[N+](=O)[O-]	4.5%	6.7%	-1.2%	2.2%	24.9%	-9.2%
Cc1cccc2sc(NNC(=O)c3ccc4c(c3)OCCO4)nc12	?	?	?	12.6µM*	7.94µM*	17.5%
Cc1cc(NC(=O)CNc2cc(S(=O)(=O)N3CCOCC3)ccc2Oc2ccccc2)no1	.	38.1%	.	.	.	.
CC(C)C(=O)Nc1ccc(Br)cc1F	.	-7.6%	.	.	.	.
CCNc1nc(NC(C)CC)nc(Oc2ccc(OCC)nn2)n1 (centres undefined)	9.2µM*	-2.8%	10.3µM*	-10.8%	-7.3%	?
CS(=O)(=O)c1cccc(OCCCN2CCC(C(O)(c3ccccc3)c3ccccc3)CC2)c1	.	-22.8%	.	.	.	.
O=C(NC1CCC(c2ccccc2)CC1)c1n[nH]c(=O)c2ccccc12 (centres undefined)	.	-20.1%	.	.	.	.
CCNS(=O)(=O)c1c(C)cc(N2CCCC2=O)cc1C	-19.5%	61.0%	-11.0%	-10.5%	-8.9%	-8.2%
O=C(c1ccccc1)N1CCC2(CC1)N=C(c1ccc(Cl)cc1)NO2	.	33.1%	.	.	.	.
Cc1cccc(NC(=O)CC2SC(=O)N(c3ccccc3)C2=O)c1 (centres undefined)	5.17µM*	?	4.61µM*	?	?	16.5%
COc1cc(C(=O)Nc2cccc(C(C)=O)c2)cc(OC)c1OC	5.1%	-9.7%	3.6%	9.8%	6.0%	17.9%
